Source: PubChem BioAssay
Sampled rows, rich in hits. Any-hit rate of the full collection: about 1.4%.
Wee1 degr inh – inhibitors of human Wee1 degradation | reporter increase, % at 5 µM | actives 1.2% (n = 220,000) | P30291 | HeLa Luc-Wee1K328M stability, luciferase luminescence; 100% = proteasome inhibitor MG132 effect | AID 1321;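 active = activation above the mean of all tested compounds plus 3 SD, set per screening run, cut at about 8.8% in these data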;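 also: cells exposed to compound for 20 h before luminescence read; 0% = DMSO alone and 100% = MG132 at 30 µM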
Target sequence (P30291 whole entry K328M): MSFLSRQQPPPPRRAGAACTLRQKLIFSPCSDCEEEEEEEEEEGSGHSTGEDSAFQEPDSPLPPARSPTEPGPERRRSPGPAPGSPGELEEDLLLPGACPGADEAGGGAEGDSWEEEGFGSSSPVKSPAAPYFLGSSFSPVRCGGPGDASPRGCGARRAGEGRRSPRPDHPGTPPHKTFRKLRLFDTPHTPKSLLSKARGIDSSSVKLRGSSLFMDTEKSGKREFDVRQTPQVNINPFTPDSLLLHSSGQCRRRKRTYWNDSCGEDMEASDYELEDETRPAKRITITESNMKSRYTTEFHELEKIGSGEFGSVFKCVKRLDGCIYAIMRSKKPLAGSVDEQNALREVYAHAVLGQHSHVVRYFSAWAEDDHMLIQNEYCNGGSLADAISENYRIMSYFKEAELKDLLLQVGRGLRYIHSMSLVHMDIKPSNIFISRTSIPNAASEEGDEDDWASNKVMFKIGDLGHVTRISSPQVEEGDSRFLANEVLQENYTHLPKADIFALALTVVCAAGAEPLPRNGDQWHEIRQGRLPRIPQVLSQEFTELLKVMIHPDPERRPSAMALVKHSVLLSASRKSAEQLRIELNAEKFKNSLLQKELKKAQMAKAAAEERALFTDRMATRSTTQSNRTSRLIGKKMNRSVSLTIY
TNF necrop inh – TNF-alpha cell death inhibition in Jurkat FADD-/- cells. Jurkat FADD-/- TNF necroptosis rescue, ATP luminescence, 24 h; 0 = TNF only, 100 = no-TNF cells. activation (protection from cell death), % at 10 µM. actives 0.068% (n = 220,000);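 active = activation, meaning protection from cell death, of at least 50% relative to plate controls; inactive = activation below 50%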;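 also: necroptosis triggered by 40 ng/mL TNF-alpha added together with compound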
V-ATPase pH – yeast V-ATPase proton transport regulation by pHLuorin; S. cerevisiae, pHLuorin cytosolic pH fluorescence; response, % at 10 µM; actives 0.37% (n = 350,000); AID 504577; in the data active = response mostly above about 7.3%, no sharp cut-off; inactive = mostly below about 5.4%; also: actives read high
HSV replic up – increases HSV replication in cells. HSV replication augmentation in cells, fold increase. maximum fold increase. actives 0.005% (n = 220,000); in the data active = maximum fold increase above about 1.5; tested in PC3 cells
L929 necroptosis – L929 zVAD cell death inhibition; L929 zVAD necroptosis rescue, ATP luminescence, 24 h; with zVAD 60 µM; actives 0.38% (n = 220,000); viability rescue, % at 10 µM;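 active = activation, scaled between plate controls, above about 75%, limit read from the data; inactive = activation under that limit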;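 also: 0% = zVAD with DMSO and 100% = DMSO alone without zVAD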
Wee1 degr conf – human Wee1 degradation inhibition, confirmation; actives 4% (n = 1,100); activation, % at 5 µM; HeLa Luc-Wee1K328M degradation, luminescence; vehicle 0%, proteasome-blocked wells 100%; shares compounds with Wee1 degr inh; in the data active = activation above about 8.9%
Starred values were filed as active, the others as inactive; i = inactive; / = no result given.

SMILES	Wee1 degr inh	TNF necrop inh	V-ATPase pH	HSV replic up	L929 necroptosis	Wee1 degr conf
C#CCOCCOCCOCCNc1nc(N2CCN(C(=O)[C@H]([C@@H](C)CC)n3cc([C@@H](N)CC(C)C)nn3)CC2)nc(N2CCN(C(=O)[C@H](CCCCN)n3cc([C@@H](N)CC(C)C)nn3)CC2)n1	5.7	0.7	-10.1	i	0.9	/
COc1cccc2cc(-c3cn4ccc(C)cc4n3)c(=O)oc12	13.8*	-1.8	-3.1	i	-0.9	2.5
C#CCOCCOCCOCCNc1nc(N2CCN(C(=O)[C@H](CCC(=O)O)n3cc(C(N)CC(C)C)nn3)CC2)nc(N2CCN(C(=O)[C@H](CCC(=O)O)n3cc(C(N)CC(C)C)nn3)CC2)n1 (stereo partly drawn)	11.9*	0.1	-2.2	i	-0.4	-1.6
COC(=O)c1ccc(NC(=O)CSc2ccccn2)cc1	15.0*	2.2	-5.9	i	0.6	0.5
c1cc(CNC2C3CC4CC(C3)CC2C4)ccn1 (stereo not drawn)	-0.3	-0.5	-3.6	i	4.7	/
CN(CC(=O)N1CCc2ccccc21)S(=O)(=O)c1cccs1	13.8*	-3.1	0.1	i	-0.2	4.1
COc1ccc(C(C(=O)Nc2ccc(C(C)C)cc2)N(Cc2ccco2)C(=O)CC2NC(=O)NC2=O)cc1 (stereo not drawn)	15.8*	3.3	11.2	i	1.5	3.6
COc1ccc(Nc2oc(-c3ccc(OC)cc3)nc2C#N)cc1	11.5*	-0.1	-2.0	i	0.3	9.6*
Cc1nc2ccc(C(=O)N3c4ccccc4CC3C)cc2s1 (stereo not drawn)	3.1	-4.8	-0.1	i	2.6	/
COCCN(C(=O)CSc1nnc(-c2ccccc2C)n1C)c1c(N)n(Cc2ccccc2)c(=O)[nH]c1=O	6.0	0.1	-1.3	/	2.3	/
O=C(Nc1cccc2ccccc12)c1ccc(Br)o1	2.1	-1.0	-4.4	/	0.0	/
Cc1ccccc1C(=O)N1CCC(C(=O)Nc2sccc2C(N)=O)CC1	/	/	1.1	/	/	/
O=c1c2ccccc2sn1-c1ccccc1	-1.9	-10.3	5.8	i	0.3	/
Clc1nccc(NCc2ccccc2)n1	/	/	0.0	/	/	/
Cc1ccc(NC(=S)N/N=C/c2ccc([N+](=O)[O-])s2)cc1	0.3	-1.8	1.2	i	0.6	/
COc1ccc(OCC(=O)Nc2nc3ccccc3[nH]2)cc1	0.0	-0.3	4.8	i	0.1	/
C(=N\Nc1nccc(-c2cccnc2)n1)/c1ccccc1	0.2	-4.6	21.0	i	50.1	/
CC(C)CC1c2[nH]c3ccccc3c2CCN1C(=O)c1cnccn1 (stereo not drawn)	19.2*	3.3	/	i	1.1	0.9
Cc1ccccc1NC(=O)C(C)OC(=O)c1ccccc1C(=O)N(C)c1ccccc1 (stereo not drawn)	/	/	3.0	/	/	/
COc1cccc(OCC(O)CN2CCC(C)CC2)c1 (stereo not drawn)	-0.6	-2.9	-2.9	i	-0.1	/
CC1=CC(c2ccccc2)n2nc(N3C(=O)c4ccccc4C3=O)nc2N1 (stereo not drawn)	0.1	-3.1	0.8	i	0.0	/
O=C(N/N=C/c1ccc2ncccc2c1)c1ccco1	12.6*	-3.0	1.0	i	0.7	-4.0
CC1(C)Cc2c(C#N)c(N3CCN(C(=O)c4ccccc4)CC3)nc(-c3ccco3)c2CS1	15.3*	-1.0	-1.6	i	0.3	0.2
Cc1cc(Br)ccc1NC(=O)CN(C)C(=O)c1cc(S(=O)(=O)N(C)C)ccc1N1CCCC1	/	/	-0.1	/	/	/
Cc1ccc(C(=O)C(C)OC(=O)CCS(=O)(=O)c2ccc(C)cc2)cc1 (stereo not drawn)	/	/	7.0	/	/	/
SMILES	Wee1 degr inh	TNF necrop inh	V-ATPase pH	HSV replic up	L929 necroptosis	Wee1 degr conf
CC(C)(C)c1ccc(OCc2ccc(C(=O)N3CCOCC3)o2)cc1	13.3*	2.3	-0.1	i	49.5	1.2
CN(Cc1nc(-c2cnccn2)no1)CC(O)c1ccccc1 (stereo not drawn)	12.4*	0.5	-1.9	i	-0.1	2.8
COc1ccc(/C=N\Nc2ccccn2)c(OC)c1	/	/	-2.5	/	/	/
O=C(CSCc1ccc(F)cc1)N1CCN(c2ccc(F)cc2)CC1	-1.2	1.5	3.4	i	-0.1	/
O=C1CC(C(=O)Nc2ccccc2)N=C(N2CCOCC2)N1 (stereo not drawn)	11.4*	2.2	0.0	i	0.4	4.3
CCCCNCCCOc1cccc(Cl)c1Cl	11.2*	2.1	0.1	i	1.1	2.1
CC1=CC(c2ccccc2)n2nnnc2N1 (stereo not drawn)	11.6*	2.8	-3.6	i	-0.1	3.8
Nc1c2c(nc3sc4c(c13)CCCC4)-c1ccccc1CC2	18.0*	-0.1	-1.6	i	6.8	1.2
NS(=O)(=O)c1ccc(CCNC(=O)CCCCCn2c(=S)[nH]c3ccc(Br)cc3c2=O)cc1	-2.2	1.0	0.6	i	0.1	/
CCCC(=O)Nc1nc2ccc(OC)cc2s1	-2.5	4.7	-2.1	i	72.0	/
COCCC(=O)N1CCC(Oc2ccc(C(=O)N3C[C@@H]4CCC[C@H]3C4)cc2)CC1	/	/	1.9	/	/	/
Cc1ccc(NC(=O)CN(C)Cc2nc3ccccc3c(=O)[nH]2)c(Br)c1	11.1*	-0.6	1.0	i	-0.1	4.3
O=S(=O)(Nc1ccc(N2CCOCC2)cc1)c1ccccc1	-3.2	5.4	-1.2	i	-0.3	/
O=C(NCc1ccc2c(c1)OCO2)c1ccc2c(c1)OCO2	15.6*	-1.4	-7.0	i	-0.2	-3.5
Cc1ccc(OCCSc2nc(N)cc(N)n2)cc1	11.4*	-1.3	-0.7	i	-0.3	0.2
CC(OC(=O)c1ccc(-c2ccc(O)cc2)cc1)C(=O)NC1CCCCC1C (stereo not drawn)	/	/	3.1	/	/	/
O=C(NCC1(N2CCCCC2)CCCCC1)c1ccc(NS(=O)(=O)c2ccccc2)cc1	/	/	-0.5	/	/	/
COC(=O)c1ccc(N2C(=O)Nc3ccccc3N2O)cc1	-0.5	-0.3	-0.4	i	1.3	/
c1ccc2nc(-c3ccc4c(c3)OCO4)ccc2c1	10.3*	-1.3	0.5	i	1.2	2.7
C=CCc1cccc2cc(C(=O)NC3CCCCC3)c(=O)oc12	17.0*	2.3	3.2	i	15.1	-1.2
COc1ccc(-c2nn(-c3ccccc3)cc2CN(C)CCn2ccnc2C)c(F)c1	-3.5	6.8	-2.5	i	0.1	/
COC(=O)c1ccc(NC(=O)CSc2nnc(C(C)NC(=O)c3ccccc3Cl)n2C)cc1 (stereo not drawn)	21.8*	-0.5	1.0	i	0.0	0.0
CN(CC(O)COCc1ccccc1F)C1CCCCC1 (stereo not drawn)	-2.6	1.8	4.1	i	0.4	/
O=C(NC1CCCCCC1)C1Cc2ccccc2CN1C(=O)c1ccco1 (stereo not drawn)	21.3*	0.6	2.7	i	-0.6	2.8
